Assay results: PubChem BioAssay
Activity calls are given as the source filed them.

Assays:
[1] = compounds binding Alexa647 anti-His antibody – biochemical, small-molecule microarray, 635 nm fluorescence, artefact control for SMM control protein annotation, primary screen (AID 1128); settings: higher = more signal;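 also: score merges feature fluorescence with signal-to-noise for each printed compound spot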
[2] = system: Human papillomavirus type 1a E7 protein (residues 1-88); assay: HPV1a E7 small-molecule binders, primary screen, biochemical, small-molecule microarray, residues 1-88, 635 nm (AID 1129); settings: small-molecule microarray binding, fluorescence 635 nm; higher = more signal
[3] = biological target: Focal adhesion kinase 1 (Homo sapiens) (UniProt Q05397); assay: PTK2 protein binding on printed compound slides – biochemical, small-molecule microarray, 635/667 nm fluorescence, BSA, DTT, primary screen (AID 1130); settings: 635 nm fluorescence, higher = more signal;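 also: composite of spot emission at 667 nm and signal to noise over triplicate slides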
Chain of Focal adhesion kinase 1 (Homo sapiens) (Q05397 whole entry, looked up): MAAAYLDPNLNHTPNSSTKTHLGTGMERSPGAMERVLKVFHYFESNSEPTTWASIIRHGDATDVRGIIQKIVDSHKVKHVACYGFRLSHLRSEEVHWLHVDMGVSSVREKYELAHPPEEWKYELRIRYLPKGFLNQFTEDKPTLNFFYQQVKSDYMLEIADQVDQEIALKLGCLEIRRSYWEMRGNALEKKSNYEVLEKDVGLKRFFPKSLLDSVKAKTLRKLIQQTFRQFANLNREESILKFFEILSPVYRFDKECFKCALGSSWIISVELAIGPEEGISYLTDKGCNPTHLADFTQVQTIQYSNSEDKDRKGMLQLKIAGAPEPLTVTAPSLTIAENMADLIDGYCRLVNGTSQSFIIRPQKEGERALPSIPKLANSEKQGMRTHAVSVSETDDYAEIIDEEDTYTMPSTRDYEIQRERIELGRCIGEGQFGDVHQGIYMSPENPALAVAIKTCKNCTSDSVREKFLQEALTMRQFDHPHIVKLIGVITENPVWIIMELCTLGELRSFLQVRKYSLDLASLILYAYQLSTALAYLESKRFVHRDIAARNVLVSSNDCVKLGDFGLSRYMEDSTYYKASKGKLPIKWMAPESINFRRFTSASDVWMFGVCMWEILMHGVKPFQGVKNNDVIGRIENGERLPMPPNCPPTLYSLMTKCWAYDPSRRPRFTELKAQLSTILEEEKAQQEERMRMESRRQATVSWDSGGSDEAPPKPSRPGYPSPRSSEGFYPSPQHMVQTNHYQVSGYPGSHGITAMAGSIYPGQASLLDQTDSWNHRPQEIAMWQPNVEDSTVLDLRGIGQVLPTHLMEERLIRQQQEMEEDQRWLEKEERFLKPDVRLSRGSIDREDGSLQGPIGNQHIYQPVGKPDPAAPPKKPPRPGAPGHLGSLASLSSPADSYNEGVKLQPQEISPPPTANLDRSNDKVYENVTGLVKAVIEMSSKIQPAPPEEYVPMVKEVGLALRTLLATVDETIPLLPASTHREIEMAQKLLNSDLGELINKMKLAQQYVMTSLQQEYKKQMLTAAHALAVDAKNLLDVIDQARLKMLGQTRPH

[4] = system: Fibrinogen (Alexa647-labelled); assay: Alexa647-fibrinogen binding to printed small molecules – biochemical, small-molecule microarray, 635/667 nm fluorescence, artefact control for SMM control-protein annotation, profiling panel (AID 1131); settings: fibrinogen-A647 binding fluorescence, higher = more signal;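 also: z-score merges 667 nm fluorescence with per-spot signal-to-noise over triplicate slides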
[5] = biological target: Follistatin (Homo sapiens) (UniProt P19883); assay: FST protein binding to printed compounds – biochemical, small-molecule microarray, 635/667 nm fluorescence, primary screen (AID 1132); settings: 635 nm fluorescence, higher = more signal
Chain of Follistatin (Homo sapiens) (P19883 whole entry, looked up): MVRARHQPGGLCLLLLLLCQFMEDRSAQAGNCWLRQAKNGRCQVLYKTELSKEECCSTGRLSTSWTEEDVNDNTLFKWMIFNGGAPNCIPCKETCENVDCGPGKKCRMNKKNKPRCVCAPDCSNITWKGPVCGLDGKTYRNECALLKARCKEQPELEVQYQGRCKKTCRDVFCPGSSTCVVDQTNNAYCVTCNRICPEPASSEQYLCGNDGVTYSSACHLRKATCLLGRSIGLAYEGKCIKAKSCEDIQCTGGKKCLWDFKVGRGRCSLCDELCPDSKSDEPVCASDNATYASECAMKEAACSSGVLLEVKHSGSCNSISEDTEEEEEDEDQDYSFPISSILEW

[6] = biological target: Fibroblast growth factor 2 (Homo sapiens) (UniProt P09038); assay: basic fibroblast growth factor binding to printed compounds – biochemical, small-molecule microarray, 635/667 nm fluorescence, primary screen (AID 1133); settings: FGF2, fluorescence 635/667, higher = more signal
Chain of Fibroblast growth factor 2 (Homo sapiens) (P09038 whole entry, looked up): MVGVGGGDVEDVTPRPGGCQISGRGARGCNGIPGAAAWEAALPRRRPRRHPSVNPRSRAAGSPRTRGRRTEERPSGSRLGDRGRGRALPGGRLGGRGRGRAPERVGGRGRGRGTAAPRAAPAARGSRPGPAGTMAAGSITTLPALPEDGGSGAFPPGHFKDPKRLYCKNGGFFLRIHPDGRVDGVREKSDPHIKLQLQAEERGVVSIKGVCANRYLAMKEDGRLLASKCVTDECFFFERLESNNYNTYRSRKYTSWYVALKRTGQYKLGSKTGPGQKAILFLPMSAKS

[7] = JC-1 mitochondrial potential readout, lung cancer cells – cell-based, A549, JC-1 fluorescence, basal, 24 h, 100 nL, profiling panel (AID 1138); settings: higher = more signal;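 also: A549 lung adenocarcinoma cells under basal conditions with no added stimulus; test concentration not given here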
[8] = system: Lefty1; assay: Lefty1 protein binding to printed compounds – biochemical, small-molecule microarray, 635/667 nm fluorescence, primary screen (AID 1139); settings: fluorescence 635/667, higher = more signal
[9] = system: wheat germ agglutinin (Triticum aestivum), Alexa647-labelled; assay: Alexa647-WGA lectin binding to printed small molecules – biochemical, small-molecule microarray, 635/667 nm fluorescence, artefact control for SMM control-protein annotation, profiling panel (AID 1140); settings: WGA-A647 binding, 635 nm fluorescence, higher = more signal;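 also: score merges 667 nm feature emission with signal to noise over triplicate slides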
[10] = biological target: Luciferin 4-monooxygenase (Photinus pyralis) (UniProt P08659); assay: inhibition of purified Photinus pyralis luciferase – biochemical, luminescence, purified enzyme, 2006 set, primary screen (AID 1141); settings: purified firefly luciferase, SteadyGlo luminescence, 30 min; higher = more signal, called active from +8 up or from −8 down;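 also: cell-free assay with purified firefly luciferase at 100 ng per well in PBS; test concentration not given here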
Chain of Luciferin 4-monooxygenase (Photinus pyralis) (P08659 whole entry, looked up): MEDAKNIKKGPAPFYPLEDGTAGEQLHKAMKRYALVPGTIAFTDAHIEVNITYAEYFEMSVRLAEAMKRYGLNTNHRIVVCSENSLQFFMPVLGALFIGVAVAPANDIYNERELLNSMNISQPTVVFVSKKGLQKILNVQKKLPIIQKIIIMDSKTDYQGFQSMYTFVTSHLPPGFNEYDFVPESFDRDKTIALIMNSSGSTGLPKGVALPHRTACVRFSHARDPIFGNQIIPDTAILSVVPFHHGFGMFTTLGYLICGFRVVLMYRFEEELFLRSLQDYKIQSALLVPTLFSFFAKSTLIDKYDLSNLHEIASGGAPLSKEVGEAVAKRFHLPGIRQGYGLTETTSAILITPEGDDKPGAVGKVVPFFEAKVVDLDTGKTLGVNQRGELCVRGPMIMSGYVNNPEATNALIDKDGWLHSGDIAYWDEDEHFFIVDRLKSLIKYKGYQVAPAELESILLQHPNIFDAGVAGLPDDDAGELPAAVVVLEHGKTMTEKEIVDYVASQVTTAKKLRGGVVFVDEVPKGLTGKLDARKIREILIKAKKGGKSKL

| SMILES | composite z-score [1] | composite z-score [2] | composite z-score [3] | composite z-score [4] | composite z-score [5] | composite z-score [6] | z-score [7] | composite z-score [8] | composite z-score [9] | z-score [10] |
| --- | --- | --- | --- | --- | --- | --- | --- | --- | --- | --- |
| COCCCNC(=O)[C@]1(Cc2ccccc2N=[N+]=[N-])N=C(c2ccc(OCCCO)cc2)O[C@@H]1c1ccccc1N=[N+]=[N-] | 2.22 | 1.19 | 0.356 | 0.983 | 0.778 | -0.165 | -0.214 | -0.252 | 0.676 | -3.27 (inactive) |
| [N-]=[N+]=NCc1ccccc1C[C@@]1(C(N)=O)N=C(c2ccc(OCCCO)cc2)O[C@@H]1c1ccccc1CN=[N+]=[N-] | 1.13 | 1.22 | 0.0375 | 0.761 | 0.591 | 0.653 | 1.45 | -0.242 | 0.756 | -1.11 (inactive) |
| COc1cc(OC)c(C(O)C2C=CC3C(=O)N(c4ccccc4)C(=O)C3N2Nc2ccc(C#N)cc2)cc1Br (stereo not given) | 1.36 | 1.02 | 0.707 | 0.674 | 1.22 | 0.217 | 0.658 | -0.129 | 1.13 | 0.289 (inactive) |
| NC(N)=NCc1cn(CCc2c[nH]c3ccccc23)nn1 | 2 | 0.599 | 0.0313 | 0.367 | 0.832 | 1.07 | 0.0134 | 1.05 | 0.0932 | -0.813 (inactive) |
| C=CCC(OC(C)=O)[C@@H]1[C@@H](N(Cc2ccc(-c3ccccc3)cc2)C(=O)c2cccc3ccccc23)c2cc(OCCCO)ccc2N1C(=O)Cc1ccc2ccccc2c1 (stereo not given in full) | 0.23 | -0.0083 | -0.0525 | -0.545 | 0.295 | -0.327 | 0.31 | 0.191 | 0.605 | -0.105 (inactive) |
| COC(=O)C1(Cc2ccccc2)C=C2C(=C(C(C)C)C(=O)C2C)CN1 (stereo not given) | 3.27 | -0.11 | 0.757 | -0.72 | -1.25 | -1.07 | -1.83 | -1.36 | 0.349 | 1.27 (inactive) |
| CCOC(=O)C[C@H]1[C@H](OC(=O)Cc2ccc3c(c2)OCO3)[C@@H](NC(=O)C2CCCCC2)c2cc(OCCCO)ccc2N1C(=O)c1ccc2ccccc2n1 | 0.0779 | 0.684 | 0.309 | 0.581 | 1.39 | 1.71 | -0.678 | 0.816 | -0.176 | 0.862 (inactive) |
| CC(=O)n1cc(C(O)C2C=CC3C(=O)N(Cc4ccccc4)C(=O)C3N2n2cnnc2)c2ccccc21 (stereo not given) | 0.483 | 0.0022 | 0.418 | 0.948 | 0.0251 | -0.465 | -0.463 | 0.204 | 0.505 | 0.702 (inactive) |
| C[n+]1ccc(CCCO)cc1 | -0.278 | -1.41 | -0.526 | -1.48 | 1.37 | 1.44 | -0.195 | 1.36 | -0.72 | 0.246 (inactive) |
| [N-]=[N+]=Nc1ccccc1C[C@@]1(C(=O)O)N=C(c2ccc(OCCCO)cc2)O[C@@H]1c1ccccc1 | 1.22 | 0.749 | 0.769 | 0.997 | 0.247 | -0.0664 | 0.528 | -0.634 | 1.09 | -0.972 (inactive) |
| C=C[C@@H](C)[C@H](OC(=O)Nc1ccc(SC)cc1)c1ccc(OCCO)cc1 | -0.0489 | -0.784 | 0.31 | -1.64 | 0.229 | -0.549 | -0.497 | 0.0878 | 0.782 | -4.77 (inactive) |
| C=CCC(OC(C)=O)[C@@H]1[C@@H](N(Cc2cc3ccccc3o2)C(=O)c2ccc(C)cc2)c2cc(OCCCO)ccc2N1C(=O)Cc1ccc2ccccc2c1 (stereo not given in full) | -0.631 | -0.627 | 0.105 | -0.638 | 0.119 | -0.421 | 1.91 | -0.281 | -0.152 | -1.72 (inactive) |
| NCCCCCNC(=O)[C@@H]1C[C@@H]2C(=O)N[C@@H](CCCCN)C(=O)N2[C@@H]1c1cccc(OCCO)c1 | 2.33 | -0.0045 | -0.214 | 0.101 | 1.17 | 1.25 | 0.844 | 1.54 | 0.715 | 1.03 (inactive) |
| O=C1c2ccccc2[C@](Cc2ccccc2I)(C(=O)NCCN2CCOCC2)[C@H](c2ccc(CO)cc2)N1Cc1ccccc1 | 0.0765 | 1.2 | 0.964 | 0.598 | 1.26 | 0.146 | 0.803 | 0.98 | 0.458 | -0.0588 (inactive) |
| COCCOC(=O)N1C(=O)[C@@]2(c3cc(C#Cc4ccc(OC)cc4)ccc31)[C@H](C(=O)NC[C@H](O)c1ccccc1)[C@H]1C(=O)O[C@H](c3ccccc3)[C@H](c3ccccc3)N1[C@@H]2c1ccc(O)cc1 | 0.933 | 1.16 | 0.33 | 0.912 | 1.16 | 1.01 | -1.47 | 1.19 | 0.666 | 0.273 (inactive) |
| C[C@]1(C(=O)NC2CC2)c2ccccc2C(=O)N(Cc2ccc(OC(F)(F)F)cc2)[C@H]1c1ccc(CO)cc1 | -0.725 | 0.722 | 0.576 | -0.796 | -0.239 | 0.0672 | 1 | -0.858 | -1.5 | 0.371 (inactive) |
| C=C[C@H](COC(C)=O)NS(=O)(=O)c1ccc(Br)cc1 | 0.207 | -0.575 | -0.0533 | 0.382 | 1.27 | -0.0651 | 0.695 | 0.17 | 0.146 | -0.503 (inactive) |
| COc1ccc(CCNC(=O)[C@@]2(Sc3ccc(C)cc3)CC(=O)N(Cc3cc(C(F)(F)F)cc(C(F)(F)F)c3)[C@@H]2c2ccc(CO)cc2I)cc1 | -0.361 | -0.162 | 0.368 | 0.562 | 0.801 | -0.525 | 0.345 | 0.012 | -0.0603 | 0.664 (inactive) |
| CCCC=C(CCC)[C@@H](NP(=O)(c1ccccc1)c1ccccc1)c1ccc(C(F)(F)F)cc1 | 0.74 | 0.811 | 0.666 | 0.47 | -0.683 | -0.265 | 0.365 | 0.57 | 0.255 | 2.55 (inactive) |
| CN1C2C=C(CCCO)C(C3C(=O)N(C(N)=O)C(=O)C32)C1c1cccs1 (stereo not given) | 0.738 | 0.151 | -0.111 | -0.451 | 0.044 | -0.22 | -0.405 | 0.38 | -0.303 | -0.655 (inactive) |
| COCCOC(=O)N1C(=O)[C@@]2(c3ccccc31)[C@H](C(=O)N1CCN(c3ncccn3)CC1)[C@H]1C(=O)O[C@H](c3ccccc3)[C@H](c3ccccc3)N1[C@@H]2c1ccc(OCCO)cc1 | 2.77 | 1.21 | 2.12 | 0.967 | 1.23 | 0.891 | -0.587 | 0.612 | 0.965 | -1.3 (inactive) |
| COc1ccc([Si](C)(C)[C@H]2[C@H](CCn3cc(CCO)nn3)O[C@@]3(C(=O)N(Cc4ccc(N5C(=O)c6cccc7cccc5c67)cc4)c4ccccc43)[C@@H]2C)cc1 | 1.12 | 1.2 | 0.379 | 0.431 | 1.23 | 0.949 | -0.932 | 1.31 | 0.578 | 0.303 (inactive) |
